Screening results from PubChem.
An excerpt weighted towards active compounds, which were near 7.1% of everything screened.
MCF10A rereplic – inducers of DNA re-replication in MCF 10A breast cells; 350,000 compounds, 2.9% hits; MCF 10A DNA re-replication, Hoechst nuclear intensity, 48 h; Potency, µM (titrated, usually from 46.1 µM), actives largely listed as activators; note: nearly all actives have a fitted effect of over 50% in size
ELG1 genotoxic – genotoxicity induction in ELG1-luciferase HEK293T cells; HEK293T ELG1-luciferase reporter, luminescence, 16 h; Potency, µM (highest dose often 46 µM), most hits filed as activators; 330,000 compounds, 1.3% hits; AID 504466; note: nearly all actives have a fitted effect of over 60% in size
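DMSO vehicle served as control against compound-treated ELG1-luciferase HEK293T cells; exposure lasted 16 hr at 37 °C and 5% CO2, followed by ONE-Glo luminescence detection after 30 min.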
SW480 rereplic – induces DNA re-replication in SW480 colon adenocarcinoma cells. AID 624297. 340,000 compounds, 1.8% hits. Potency, µM (series often up to 46.1 µM), usual class: activators. SW480 DNA re-replication, Hoechst DNA content imaging, 48 h; note: nearly all actives have a fitted effect of over 55% in size
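Image-based DNA-content assay: after two days of treatment, nuclei were labelled with the DNA dye Hoechst and imaged, and hits were compounds raising the count of nuclei showing high fluorescence intensity.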
AT treatment – candidate therapy for ataxia-telangiectasia; 320,000 compounds, 0.19% hits; F2112 A-T fibroblasts, KAP-1 phosphorylation AlphaLISA; neocarzinostatin DNA damage 30 min before lysis; Potency, µM (series often up to 57.5 µM), usual class: activators; note: nearly all actives have a fitted effect of over 45% in size
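ATM-like activity read as KAP-1 phosphorylation via AlphaLISA donor/acceptor antibody pairs after lysis and 6 hr at 25C. Cells were ATM-null patient fibroblasts (F2112, hTERT), dosed 60 min, then exposed to the DSB inducer NCS for 30 min.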
ELG1 repair inh – ELG1-dependent DNA repair inhibition | HEK293T ELG1-luciferase reporter, luminescence, 16 h; DNA damage induced by 5-fluorouridine | Potency, µM (titrated, usually from 46.1 µM), hits mostly inhibitors | 330,000 compounds, 2.3% hits; note: nearly all actives have a fitted effect of over 55% in size
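HEK293T cells expressing luciferase-tagged ELG1 (2,000/well) received 5-Fluorouridine plus compound or DMSO for 16 hr at 37 °C. Luciferase was read by ONE-Glo luminescence after 30 min at room temperature.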
p53 reactivation – mutant p53 re-activation in reporter cells; H1299 p53-A138V BP100-luciferase reporter, luminescence, 24 h; Potency, µM (highest dose often 92.2 µM), hits mostly activators; 320,000 compounds, 0.063% hits; note: nearly all actives have a fitted effect of over 45% in size
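H1299 (p53-null), stable ts p53-A138V + BP100-Luc; 1000 cells/well, Opti-MEM/10% FBS; cpd 4 pt, 1:5; 24 h, 37 deg C, 5% CO2; detection reagent 10 min RT; luminescence.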
Of the large screens only hits and unclear results are named; the others gave an inactive call. Calls come from the whole dose curve; as a rule, active = well fitted curve in the direction sought with a large enough effect; inconclusive = small, poorly fitted or top-dose-only effect, or another doubt; inactive = no such curve, though single readings can be large; an effect the other way counts as inactive or inconclusive.

CC(=O)c1c(Cl)nc2cccc3c2c1-c1ccccc1C3=O	none (no result: p53 reactivation)
C[C@@H]1CN([C@@H](C)CO)C(=O)c2cccc(NC(=O)Nc3ccc4c(c3)OCO4)c2O[C@H]1CN(C)S(=O)(=O)c1cn(C)cn1	SW480 rereplic inconclusive, AT treatment inconclusive, ELG1 repair inh inconclusive
O=C(CSc1ccc2ccccc2n1)c1ccc2c(c1)OCO2	ELG1 genotoxic 21µM, ELG1 repair inh inconclusive
O=C(Nc1ccccc1N1CCCC1)c1cccc(-c2cc3ccccc3oc2=O)c1	SW480 rereplic inconclusive, ELG1 repair inh inconclusive
CN1CCc2c(sc3nc(SCC(=O)N4CCOCC4)n(-c4ccc(Cl)cc4)c(=O)c23)C1	SW480 rereplic 8.2µM
COc1cccc(CN2CCN(CC#Cc3ccccc3)CC2CCO)c1 (stereo unspecified)	p53 reactivation inconclusive
COc1ccc(-c2nc(Cn3c(SCc4cccc(F)c4)nc4ccncc43)c(C)o2)cc1OC	MCF10A rereplic inconclusive, ELG1 repair inh inconclusive
COc1cc(-c2ccc3sc(-c4ccsc4)c(C#CCO)c3c2)cc(OC)c1OC	MCF10A rereplic 12µM, ELG1 repair inh 9.2µM
Nc1c(S(=O)(=O)c2ccccc2)c2nc3ccccc3nc2n1CCN1CCOCC1	SW480 rereplic inconclusive
CCC(C(=O)OCC(=O)N1CCN(S(=O)(=O)c2ccc(C)cc2C)CC1)c1ccccc1 (stereo unspecified)	ELG1 repair inh inconclusive
Nc1ncnc(NCc2ccc(F)cc2)c1[N+](=O)[O-]	MCF10A rereplic inconclusive, ELG1 repair inh 8.2µM
CCOCCCNC(=O)c1cc(Sc2ccc(F)cc2)nc2ccccc12	MCF10A rereplic inconclusive, ELG1 repair inh 18.4µM
CCCCNc1c(-c2ccc(SC(C)CC)c(OC)c2)nc2ccc(C)cn12 (stereo unspecified)	MCF10A rereplic 16µM, SW480 rereplic inconclusive, AT treatment inconclusive
CN(Cc1nc2ccccc2c(=O)[nH]1)C(=O)c1cc2c(s1)CCCCC2	none
CCN(CC)CCn1nc2c3c(cccc3c1=O)-c1ccccc1-2	SW480 rereplic 9.2µM, ELG1 repair inh inconclusive
CCN(C[C@H]1N[C@@](C)(C(=O)OC)[C@H]2C(=O)N(C)C(=O)[C@@H]12)C(=O)Nc1ccccc1	none
CC(=O)c1cc2c(=O)c3cc(C)ccc3oc2nc1C	ELG1 genotoxic 10.3µM, ELG1 repair inh inconclusive
CC(=O)c1cnc(-c2cccc(Cl)c2)s1	MCF10A rereplic 2.1µM, ELG1 genotoxic inconclusive, ELG1 repair inh inconclusive
CC(C)c1ccc(/C=N/NC(=O)c2c(Cl)cnn2C)cc1	ELG1 genotoxic 18µM, ELG1 repair inh inconclusive, p53 reactivation inconclusive
C=CCn1c(N)c(C(=O)OCCC)c2nc3ccccc3nc21	ELG1 repair inh 16.4µM
Cc1nc(N2CCCCC2)c2c(C)c(C(=O)Nc3cccc(C(F)(F)F)c3)sc2n1	MCF10A rereplic 18µM, ELG1 repair inh inconclusive
CCOC(=O)c1[nH]c(C)c(C(=O)OC)c1C	ELG1 repair inh inconclusive
O=C(c1ccccc1N1CCOCC1)N1CCCC(Nc2ccc(F)cc2)C1 (stereo unspecified)	none
Cc1cccc(NS(=O)(=O)c2csc(C(N)=O)c2)c1C	none
CN(C)c1ccc(S(=O)(=O)NCC(=O)N2CCN(c3ccccc3)CC2)cc1[N+](=O)[O-]	none
C=CC[C@H](CC(=O)N(CCO)Cc1ccccc1)C(=O)N[C@H](COC(=O)[C@H](CC=C)CC(=O)OC(C)(C)C)Cc1ccccc1	MCF10A rereplic inconclusive, SW480 rereplic inconclusive, ELG1 repair inh inconclusive
COc1cc(NC(=O)CCc2nnc3ccc(N4CCCCC4)nn23)cc(OC)c1OC	none
CCCCn1c(N)c(N(CCOC)C(=O)c2cc(Cl)nc3ccccc23)c(=O)[nH]c1=O	none
COc1ccc(N2C(=O)CC(C)(C)CC2=O)cc1OC	none
COc1ccc(S(=O)(=O)N2CCCCC2)cc1NC(=O)CN(Cc1ccco1)Cc1ccco1	MCF10A rereplic 20.6µM, ELG1 repair inh inconclusive
CC(=O)Nc1ccc(NC(=O)CCCn2cnc3ccccc3c2=O)cc1	none
C=CCNC(=O)c1ccc(CN(c2ccc(OCC)cc2)S(=O)(=O)c2ccc(C)cc2)cc1	MCF10A rereplic 25.9µM, SW480 rereplic inconclusive, ELG1 repair inh inconclusive (no result: p53 reactivation)
Cc1c(NC(=O)CSc2ccc(Cl)cc2)cccc1-c1nc2ncccc2o1	ELG1 repair inh 9.2µM
CCn1ncc(/C=C/C(=O)c2ccccc2)c1C	ELG1 genotoxic inconclusive, ELG1 repair inh inconclusive, p53 reactivation inconclusive (no result: AT treatment)
COCCN1CCN(c2cc(-c3ccccc3)nc3cc(-c4cccc(F)c4)nn23)CC1	MCF10A rereplic 21µM, SW480 rereplic inconclusive, ELG1 repair inh 15µM
COC(=O)/C(=C\c1ccc(O)cc1)c1nc2ccccc2[nH]1	MCF10A rereplic 16.4µM, SW480 rereplic 2.59µM, ELG1 repair inh inconclusive
COc1cccc(C2C(C(N)=O)=C(C)Nc3nc(-c4ccccc4Cl)nn32)c1 (stereo unspecified)	ELG1 genotoxic 18µM, ELG1 repair inh inconclusive
COc1ccc(NC(=O)/C(=C\c2ccc(F)cc2)NC(=O)c2ccco2)cc1	none
O=C(/C=C/c1ccccc1)Nc1cccnc1Cl	ELG1 genotoxic 18µM, ELG1 repair inh inconclusive
Nc1c(C(=O)Nc2ccccc2)sc2nc3c(c(-c4ccco4)c12)CCCC3	MCF10A rereplic inconclusive, SW480 rereplic inconclusive, ELG1 repair inh inconclusive
CS(=O)(=O)N1N=C(c2ccccc2)CC1c1ccc2c(c1)OCO2 (stereo unspecified)	ELG1 genotoxic inconclusive, ELG1 repair inh inconclusive, p53 reactivation inconclusive
COc1ccc(NC(=O)Nc2cccc3ccccc23)cc1S(N)(=O)=O	none
Cc1ccccc1NC(=S)N1CCN(Cc2ccc3c(c2)OCO3)CC1	none
CCCNS(=O)(=O)c1cccc(C(=O)OCc2cc(=O)oc3cc(OC)ccc23)c1	MCF10A rereplic 7.31µM, SW480 rereplic inconclusive
CC1CC(C)CN(CCCNC(=O)c2cc3c(=O)[nH]c4ccccc4c3n2C)C1 (stereo unspecified)	ELG1 repair inh inconclusive
COc1ccccc1CNCC(=O)Nc1cc(S(=O)(=O)N2CCOCC2)ccc1Cl	ELG1 repair inh 20.6µM
COc1ccc(OC)c(-c2csc(NC(=O)c3ccc(OCC4CCCO4)cc3)n2)c1 (stereo unspecified)	ELG1 repair inh 6.51µM, p53 reactivation inconclusive
Cn1ccnc1SCC(=O)c1c[nH]c2ccccc12	ELG1 genotoxic 10µM, ELG1 repair inh inconclusive
CCCc1ccc(/C=C2\C(=O)c3ccccc3C(O)=C2C(=O)OCC)cc1	ELG1 genotoxic inconclusive, ELG1 repair inh inconclusive, p53 reactivation inconclusive (no result: MCF10A rereplic, SW480 rereplic)
COc1ccc2c(COC(=O)c3cccc(S(=O)(=O)NCC(C)C)c3)cc(=O)oc2c1	MCF10A rereplic inconclusive
c1cc(-c2ccncc2)ccn1	SW480 rereplic 0.52µM, ELG1 repair inh inconclusive
OC(COc1ccccc1F)CN1CCC(Cc2ccccc2)CC1 (stereo unspecified)	MCF10A rereplic inconclusive, SW480 rereplic inconclusive
O=C(NCCCN1CCCC1=O)c1ccc(NS(=O)(=O)c2cccc([N+](=O)[O-])c2)cc1	none
